# Compounds with a hit are over-represented: about 2.3% of the library has one in this group of screens.
# Tau FP inhib – qHTS for Inhibitors of Tau Fibril Formation, Fluorescence Polarization; actives 0.39% (n = 280,000); Potency, µM (titrated, usually from 57.7 µM), for the others: top-dose activity, negative = inhibition, actives largely listed as inhibitors; K18 P301L tau heparin fibrillization, Alexa594 FP, 6 h; AID 1468, 2008; note: potency is the fitted concentration of half-maximal effect; nearly all actives have a fitted effect of over 55% in size
# Target sequence (P10636 561-689 P618L limits assumed): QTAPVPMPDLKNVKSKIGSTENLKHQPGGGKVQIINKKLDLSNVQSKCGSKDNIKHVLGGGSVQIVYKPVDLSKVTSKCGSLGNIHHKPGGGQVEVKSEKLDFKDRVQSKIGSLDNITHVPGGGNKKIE
#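 Human tau K18 […] P301L fragment, 15 uM unlabeled plus 0.24 uM Alexa 594-labeled tau (final), with compound and 20 uM heparin in 100 mM sodium acetate pH 7; 6 hr at 37 C, then Alexa 594 FP read.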
# Coupling enz – qHTS Assay for Inhibitors of Fructose-1,6-bisphosphate Aldolase from Giardia Lamblia: Coupling assay counterscreen; coupling enzyme system counterscreen, AmpLite Red fluorescence; activity change, negative = inhibition, % at 58.2 µM, hits read low; actives 0.67% (n = 290,000); AID 2472, 2010; in the data active = activity change below about -30%
#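 Coupling enzymes only (glyceraldehyde-3-phosphate) + compound, at 57.5 uM final, 10 min RT; add substrate/coupling/AmpLite Red mix, 20 min RT; fluorescence ex 525/em 598 nm. Actives flag coupling-system interference.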
# Tau fluor cs – Counterscreen qHTS for Inhibitors of Tau Fibril Formation, Fluorescence Polarization | tau K18 P301L Alexa594 fluorescence, heparin fibrillization | Potency, µM (titrated, usually from 57.7 µM), for inactives: at the highest dose activity change, negative = decrease | actives 0.93% (n = 280,000) | AID 1463, 2008; note: potency is the fitted concentration of half-maximal effect; nearly all actives have a fitted effect of over 55% in size
#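 Human K18 P301L tau (15 uM unlabeled plus 0.24 uM Alexa 594-labeled, final) in 100 mM sodium acetate pH 7 was mixed with compound and 20 uM heparin and incubated 6 hr at 37 C.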
# Tau ThT inhib – qHTS for Inhibitors of Tau Fibril Formation, Thioflavin T Binding. recombinant tau K18 P301L, heparin-induced fibrillization, ThT fluorescence. Potency, µM (highest dose often 57.4 µM), inactives show at the top dose activity, negative = inhibition, actives largely listed as inhibitors. actives 2.1% (n = 270,000). AID 1460, 2008; note: potency is the fitted concentration of half-maximal effect; nearly all actives have a fitted effect of over 55% in size
#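 ThT emission at 510 nm, taken 1 hr after adding 30 uM dye, quantifies aggregates formed when 20 uM heparin acts on human tau K18 P301L for 6 hr at 37 C.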
# USP1-UAF1 inh – Inhibitors of USP1/UAF1: Primary Screen | actives 0.23% (n = 390,000) | AID 743255, 2014 | recombinant USP1/UAF1, Ub-Rhodamine cleavage fluorescence | Potency, µM (series often up to 57.1 µM), without a hit: top-dose activity change, negative = inhibition, usual class: inhibitors | Ubiquitin carboxyl-terminal hydrolase 1 (Homo sapiens), O94782; note: potency is the fitted concentration of half-maximal effect; nearly all actives have a fitted effect of over 60% in size
#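 USP1/UAF1 complex at 1 nM was preincubated with compound for 15 min at room temperature, then Ub-Rho substrate (150nM final) was added. Fluorescence (480/540 nm) was read kinetically, 6 reads every 60 seconds.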
# * = called active by the depositor; ? = inconclusive; . = not tested or not shown; [ ] = another dose, or the depositor's remark. Unless noted, calls come from the whole dose curve; as a rule, active = well fitted curve in the direction sought with a large enough effect; inconclusive = small, poorly fitted or top-dose-only effect, or another doubt; inactive = no such curve, though single readings can be large; an effect the other way counts as inactive or inconclusive. % is set by controls: 0 for no effect and ±100 for the full control effect.
SMILES,Tau FP inhib,Coupling enz,Tau fluor cs,Tau ThT inhib,USP1-UAF1 inh
CCOC(=O)N1CCN(C(=O)c2ccc(CNS(=O)(=O)c3ccc(C)cc3)cc2)CC1,-2%,5,-10%,-20%,-21%
Cc1cc([N+](=O)[O-])ccc1-c1ccc(C2Nc3ccccc3C(=O)N2O)o1 (centres undefined),4%,6,?,14µM*,-20%
O=C1NC(=S)S/C1=C\c1coc2ccc(O)cc2c1=O,-2%,2,-26%,1.1µM*,-19%
COc1cc(/C=N/Nc2nc(C)cc(C)n2)ccc1OC(=O)c1ccco1,1%,0,-8%,?,-18%
CC(=O)N(/N=C1\Sc2ccccc2C1=O)c1ccccc1C,6%,.,-17%,11µM*,?
COc1ccc(OC)c(Nc2cc(C(=O)NCCCN3CCOCC3)c3ccccc3n2)c1,12%,-18,-27%,-17%,-17%
COc1ccc(C2CC(=O)c3cc(-c4nc(-c5cccc([N+](=O)[O-])c5)cs4)c(=O)n(-c4ccc(F)cc4)c3C2)cc1 (centres undefined),5%,.,?,7%,-10%
COC(=O)c1cc(-c2ccc(C)cc2)c2c(=O)n(C)c(=O)n(C)c2n1,-3%,.,1%,6%,-25%
Cc1ccc(NS(=O)(=O)c2ccc3[nH]c(=O)c(=O)[nH]c3c2)cc1Cl,7%,-2,0%,4%,-19%
CC(C)(C)C(=O)Nc1ccc(-c2nc3ccccc3s2)cc1,-3%,.,-5%,-4%,-17%
CC(C)(C)NC(=O)NC(=O)CN1CCc2ccccc21,2%,-39*,-23%,-12%,-8%
COc1ccc(NC(=O)Nc2cc(-c3cn4cccnc4n3)ccc2OC)cc1,-12%,.,-26%,-7%,?
Cc1cc(C)cc(NS(=O)(=O)c2ccc3[nH]cc(C(=O)NCc4ccco4)c(=O)c3c2)c1,?,-4,?,0%,-25%
COC(=O)c1c(C)[nH]c(-c2csc(N)n2)c1C,-13%,-3,?,25µM*,?
COc1cccc(C2C3=C(N=c4s/c(=C\c5ccc(O)cc5)c(=O)n42)c2ccccc2CC3)c1OC (centres undefined),-7%,0,?,?,-20%
CC(=O)c1ccc(C(=O)Nc2ccc(N3CCOCC3)cc2)cc1,-16%,-1,-22%,2.2µM*,-23%
COc1cc2c(cc1OC)C1(C)N(CC2)C(C(C)=O)=NN1c1ccc(Cl)cc1 (centres undefined),16%,-7,?,10µM*,-14%
O=C(NCCNC(=O)c1cc(OCC(F)(F)F)ccc1OCC(F)(F)F)Nc1ccc(Cl)cc1,?,1,-26%,17%,-11%
CO[C@H]1COC(=O)[C@@H](C)COC(=O)[C@@H](OCc2ccccc2)/C=C\[C@@H]1C,4%[11.6 µM],-1,-1%[11.6 µM],-2%[11.5 µM],.
Cc1cccc(N2C(S)=C(C#N)C(=O)NC2c2cccs2)c1 (centres undefined),?,8,-29%,32µM*,-23%
COC(=O)c1sc(NC(=O)c2ccc(Cn3cc(Cl)cn3)o2)c(C#N)c1C,?,19,?,25µM*,-5%
O=[N+]([O-])c1ccc(NC(=S)NCCc2ccccc2)cc1,?,3,13µM*[quencher],?,-24%
COc1ccc(C)cc1-n1c(SCC(=O)NCc2ccco2)nc2c([nH]c3ccccc32)c1=O,-1%,.,-22%,-5%,9%
COC(=O)C1=C(C)OC(N)=C(C#N)C1c1cc2cccc(C)c2nc1Cl (centres undefined),-5%,-2,-5%,?,.
Cc1ccc(N)c(Cl)c1,.,-3,.,.,.
SMILES,Tau FP inhib,Coupling enz,Tau fluor cs,Tau ThT inhib,USP1-UAF1 inh
O=C(CNS(=O)(=O)c1ccccc1)OCC(=O)c1ccc(Br)cc1,.,2,.,.,-12%
COC(=O)c1cc(Cl)ccc1NC(=O)CSc1ncc(S(=O)(=O)c2ccc(Br)cc2)c(=O)[nH]1,?,.,-17%,32µM*,?
CCCCn1c(N)c(N(CC(C)C)C(=O)c2ccc3c(c2)NC(=O)C(C)S3)c(=O)[nH]c1=O (centres undefined),.,.,.,.,-12%
Cc1c(N=Nc2c(-c3ccc([N+](=O)[O-])cc3)[nH]n(C(N)=S)c2=O)cccc1[N+](=O)[O-],?,2,?,8.9µM*,?
O=C(CCc1ccccc1)NC1CC(=O)N(c2cccc(F)c2)C1 (centres undefined),-8%,.,-2%,-2%,?
Cc1cccc(-c2noc(-c3ccc(NCC4CCCO4)c([N+](=O)[O-])c3)n2)c1 (centres undefined),4%,.,-1%,5%,5%
CC1CCCCC1NC(=O)C1CCN(S(=O)(=O)c2cccc3nonc23)CC1 (centres undefined),.,1,.,.,-25%
COC(=O)/C(=C/Nc1ccc(O)cc1)[N+](=O)[O-],?,-36*,?,18µM*,-18%
CC1(C)CC[C@]2(C(=O)O)CC[C@]3(C)C(=CCC4[C@@]5(C)CC[C@H](O)C(C)(C)C5[C@H](O)C[C@]43C)C2C1 (some centres undefined),2%,14,-5%,-18%,.
CCn1c2ccccc2c2nnc(N3CCN(c4cccc(Cl)c4)CC3)nc21,8%,.,18µM*[quencher],?,16%
CCc1cc(C(c2ccc(F)cc2)N2CCOCC2)c(NC(=O)c2ccccc2)s1 (centres undefined),-9%,.,?,32µM*,-8%
COc1ccc(N2CCN(CCNC(=O)Nc3ccc(C)c(Cl)c3)CC2)cc1,.,0,.,.,4%
CCOC(=O)N1CCC(Nc2c(Nc3cccc(CC)c3)c(=O)c2=O)CC1,?,0,14µM*[quencher],?,-8%
COC(=O)N1CC=CC1(C)C(=O)NCc1ccc(C)o1 (centres undefined),?,-8,-19%,22µM*,.
CCn1c(CNc2ccc(OC)cc2)nnc1SCC(=O)N1CCCc2ccccc21,0%,-28,-13%,?,-16%
Cc1cccc(C2(c3cccc(C)c3)CC2C(=O)Nc2ccc([N+](=O)[O-])cc2O)c1 (centres undefined),?,-19,10µM*[quencher],?,?
COc1cc(C)c2c(c1C=O)Oc1c(c(C)c(O)c3c1C(O)OC3=O)OC2=O (centres undefined),25µM*,6,?,14µM*,16µM*
CCc1cc(SC#N)ccc1N,?,0,-18%,13µM*,-17%
COc1ccc(N=C2NN=C(c3c(C)[nH]c4ccccc34)CS2)cc1,-17%,1,25µM*[quencher],?,-28%
CCOCCCNc1nc2c(C)cccn2c(=O)c1/C=C1\SC(=S)N(C(C)CC)C1=O (centres undefined),22µM*,-7,-1%,?,-82%
CCOc1ccccc1OCCCC(=O)Nc1ccc(OC)nc1,0%,-32*,-6%,2%,-9%
Cc1noc(C)c1CSCC(=O)Nc1nc2c(F)cc(F)cc2s1,.,.,.,.,4%

# Screens from PubChem BioAssay.
